# Screens from PubChem.
# Most compounds without a hit are left out; they make up all but 1.5% or so of the library.
# Bcl-xL primary: inhibitors of human Bcl-xL | AID 2129 | 320,000 compounds, 0.7% hits | inhibition, % at 10.9 µM | GST-Bcl-xL / FITC-Bim BH3 peptide fluorescence polarization;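 active = inhibition above the mean of all tested compounds plus 3 SD, cutoff set per campaign, cut at about 30% in these data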;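 note: inhibitors lower millipolarization by displacing the labeled peptide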
# GLD-1 TGE inh: GLD-1-TGE RNA interaction inhibition (C. elegans). Q17339. purified GLD-1 + fluorescein TGE RNA, fluorescence polarization. inhibition, % at 5.96 µM. 320,000 compounds, 0.44% hits. AID 2280;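 active = percent inhibition above a per-plate cutoff, the plate mean of test compounds plus 3 SD, cut at about 30% in these data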
# E coli Lon inh: inhibits E. coli Lon protease. P0A9M0. purified E. coli Lon protease, fluorescence polarization. inhibition, % at 7.94 µM. 360,000 compounds, 0.42% hits. AID 602123; in the data active = inhibition above about 13%, passing the limit was not always enough
# EBV gp42 inh: inhibitors of Epstein-Barr virus glycoprotein 42. 220,000 compounds, 0.42% hits. Fluorescence polarization binding assay, mP read-out. Q1HVG2. inhibition, % (tested at 21.74 µM). AID 1085; in the data active = inhibition above about 50%
# MCL1 BIM primary: disrupts human MCL1 binding to BIM-BH3 peptide; GST-MCL1 / FITC-Bim-BH3 fluorescence polarization; AID 2057; inhibition, % at 10.9 µM; 320,000 compounds, 0.68% hits;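 active = inhibition above the mean inhibition of all tested compounds plus 3 SD, set per campaign, cut at about 40% in these data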;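 note: higher means more loss of mP so more displacement of Bim peptide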
# MEX-5 binding: C. elegans MEX-5 TCR-2 RNA binding activity | MEX-5/FITC-TCR2 RNA binding, fluorescence polarization; hits give low values | 300,000 compounds, 0.38% hits | activity score (negative = inhibition of binding), % at 10 µM | AID 1832;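 active = inhibition past about -25% in most replicates, and total fluorescence under double the plate's negative control median, limit read from the data; inconclusive = replicates evenly split on the limit, or fluorescence at least double controls; inactive = too little inhibition in most replicates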
# Target sequence (Q9XUB2 whole entry, looked up): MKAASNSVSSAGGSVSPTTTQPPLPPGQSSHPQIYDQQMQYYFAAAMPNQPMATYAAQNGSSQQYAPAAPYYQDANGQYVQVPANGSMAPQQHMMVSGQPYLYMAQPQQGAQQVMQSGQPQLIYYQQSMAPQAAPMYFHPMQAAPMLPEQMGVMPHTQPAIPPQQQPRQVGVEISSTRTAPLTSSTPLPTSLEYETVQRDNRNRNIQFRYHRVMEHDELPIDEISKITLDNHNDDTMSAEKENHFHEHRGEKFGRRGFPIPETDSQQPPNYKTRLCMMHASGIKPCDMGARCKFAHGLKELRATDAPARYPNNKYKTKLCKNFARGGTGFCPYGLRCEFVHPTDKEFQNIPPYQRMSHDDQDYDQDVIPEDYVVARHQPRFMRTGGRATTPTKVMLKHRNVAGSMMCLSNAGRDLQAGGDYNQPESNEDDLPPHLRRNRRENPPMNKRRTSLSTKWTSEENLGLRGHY
# Hits are given with their value; - = inactive; ? = inconclusive; . = not tested or not shown; + = active, no number.
SMILES,Bcl-xL primary,GLD-1 TGE inh,E coli Lon inh,EBV gp42 inh,MCL1 BIM primary,MEX-5 binding
CC(=O)c1cc(NC(=O)c2ccc(Cl)cc2)c(=O)oc1/C=C/N(C)C,-,-,-,-,-,-26
CCn1cc(C(=O)N2CCCC2)c(=O)c2cc(S(=O)(=O)N3CCC(C)CC3)ccc21,-,-,-,.,-,-
COc1ccc(OC)c(NC(=O)C2CCN(S(=O)(=O)c3c(C)noc3C)CC2)c1,-,63,-,-,-,-
COc1ccc2ccccc2c1-c1csc(N)n1,-,-,-,.,-,-
O=C(O)COc1ccccc1/C=N/Nc1ccc(S(=O)(=O)Nc2ccc(Cl)cc2)cc1[N+](=O)[O-],-,-,-,-,-,-
CN(C(=O)c1ccccc1C(=O)OCC(=O)c1ccccc1)c1ccccc1,-,-,-,.,-,.
COC(CNC(=O)c1ccc(N2CCCC2=O)cc1)OC,-,-,-,-,-,-
COC(=O)CN1C(=O)N(c2ccccc2)C(N(O)C(=O)Nc2ccccc2)C1(C)C (stereo not given),-,-,-,139,-,-
C=CCOn1c(=O)c(C)[n+]([O-])c2ccccc21,-,-,-,-,-,-
Fc1cc(Br)ccc1Nc1nc2ccccc2n2nnnc12,-,-,-,-,-,-
CCCn1nc(C(=O)Nc2ccc(S(=O)(=O)Nc3nccs3)cc2)c2ccccc2c1=O,-,-,-,-,-,-40.8
CCn1c(C)cc(=S)c2ccccc21,-,-,-,-,-,-52
COc1cccc(-c2cc(C(F)(F)F)c3c(N)c(C#N)sc3n2)c1,-,-,.,-,46,-
CCCN1C(=O)/C(=C/c2ccc(C)o2)SC1=Nc1ccc(OC)cc1,-,-,-,-,-,-71.6
CCCCCn1c(N)c(-c2nc3ccccc3o2)c2c([N+](=O)[O-])nn(CC)c(=O)c21,-,-,-,55,-,-
COc1ccc(-c2coc3c(C(=O)NCC(C)C)cccc23)c(C)c1,.,.,-,.,.,.
CNCc1ccccc1Sc1cc(O)ccc1O,32,-,-,-,42,.
CC1=CC(=C(C#N)c2nc3ccccc3s2)C=C(C)N1CC1CCCO1 (stereo not given),-,-,-,155.2,-,-35.8
COc1ccc(-c2c(C#N)c(N)nc3sc(C(=O)c4ccccc4)c(N)c23)cc1,-,-,-,81.2,-,-
COC(=O)c1ccc(OC(=O)/C=C/c2ccco2)cc1,-,-,-,.,-,-
CCN(CC)c1ccc2cc(C#N)c(=O)oc2c1,-,-,-,-,-,-57
CCc1cc(C(=O)N2CCCC(CNC(=O)c3ccc(-c4ccccc4)cc3)C2)no1 (stereo not given),-,-,-,-,-,-
CCOC(=O)CN=C1CC(C)(C)CC2=C1Sc1ncnc(N(C)C)c1N2,38,-,-,-,-,-
CCOC(=O)C1CCN(C(=O)C(=O)c2cn(CC(=O)N3CCCCCC3)c3ccccc23)CC1,-,-,-,.,-,-
Cc1cc2cc(CNC(=O)c3cccc([N+](=O)[O-])c3)ccc2n1C,-,-,-,-,-,-
SMILES,Bcl-xL primary,GLD-1 TGE inh,E coli Lon inh,EBV gp42 inh,MCL1 BIM primary,MEX-5 binding
COc1ccc(C(=O)c2sc3nc(-c4ccccc4)ccc3c2N)cc1,52.3,-,-,-,39.9,-
CCC(=S)/C=C1\Sc2ccc3ccccc3c2N1CCCS(=O)(=O)O,-,-,.,-,-,-68.1
O=c1[nH]c(NCCO)c(N=Cc2ccccc2)c(=O)[nH]1,-,-,-,.,-,-
O=C(Nc1ccc(O)cc1)c1cccc(Oc2ccc([N+](=O)[O-])cc2)c1,-,-,-,-,-,-
O=C(c1cccn2c(=O)c3cc4ccccc4cc3nc12)N1CCN(c2ccccc2)CC1,33,-,.,-,-,-
CN(C(=O)NC1CCCCC1)[C@H]1C[C@H]2c3[nH]c4ccccc4c3CCN2C(=O)[C@H]1CO,.,.,-,.,.,.
CN(c1ncc(C(F)(F)F)cc1Cl)N1C(=O)C2ONC3(C(=O)CC(C)(C)CC3=O)C2C1=O (stereo not given),-,-,-,-,-,-
CCCCNC(=O)CC1Nc2ccccc2NC1=O (stereo not given),32,-,-,-,-,-
COc1ccc(S(=O)(=O)N2CCN(c3ncccn3)CC2)cc1,-,-,-,.,-,-
O=c1c2ccccc2c(C=Nc2ccccc2O)c(O)n1-c1nccs1,36.7,-,-,-,-,-
Nc1c(-c2nn[nH]n2)cnn1-c1cc(Cl)cc(Cl)c1,-,-,-,-,-,-
O=C(O)CCC(=O)NNc1nc(-c2ccccc2)c2cc(Cl)ccc2n1,-,-,-,.,-,-44
O=c1cc(-c2ccccc2)nc2n1Cc1ccccc1-2,-,-,-,-,-,-
O=C1N=c2ccccc2=C1c1sc(Nc2cccc(O)c2)nc1O,-,-,-,.,-,-
C=Cc1c(C)c2cc3[nH]c(cc4nc(cc5nc(cc1[nH]2)C(C)=C5CCC(=O)O)C(CCC(=O)O)=C4C)c(C)c3C=C,-,-,-,.,83,-42
COc1cccc(/C=N/N2CCN(c3ccccc3OC)CC2)c1,-,-,-,-,-,-
CCc1ccc(NC(=O)c2ccc3ncsc3c2)cc1,.,.,.,146,.,-
Cc1ccc(S(=O)(=O)NC(=O)COc2ccc(Cl)cc2Cl)cc1,-,-,-,.,-,-
COc1ccc(NC(=O)C2(c3ccccc3)CCCC2)cc1,-,-,-,-,-,-
Cc1c(NC(=O)Nc2cccc(F)c2)c(=O)n(-c2ccccc2)n1C,-,121,-,.,-,-
COc1cccc(-n2ccnc2SCC(=O)Nc2nccs2)c1,-,104,-,-,-,-
COC(=O)c1cc2c(-c3ccccc3)c(C)c3ccccn3c-2c1C(=O)OC,46.6,63.0,-,64.8,43.0,-
CN(CP(=O)(O)CCc1ccccc1)S(C)(=O)=O,-,-,-,-,-,-
COc1ccc(OCc2nnc(SCC(=O)NCc3ccco3)o2)cc1,-,-,-,-,-,-
COC(=O)c1c(NC(=O)CC2Nc3ccccc3NC2=O)sc(C)c1C (stereo not given),-,-,-,-,-,-32
C=CCN1C=C2C(=O)C(C)(OC(=O)c3ccco3)C(=O)C(C=C)=C2C=C1C1CC1 (stereo not given),32.5,-,.,.,-,-
COc1ccc(NC(=O)CSc2nc3c(c(-c4cccs4)c2C#N)CN(C)CC3)cc1OC,42,-,-,57,-,-
Nc1ccc(C(=O)N/N=C/c2ccc(N3CCOCC3)s2)cc1,.,-,-,.,.,.
CN(C)S(=O)(=O)c1cc(NC(=O)CN2CCc3ccccc32)ccc1Cl,45,-,-,-,45,-
COc1ccc(N=C2S/C(=C\c3ccc(OCC(=O)O)cc3)C(=O)N2CCc2c[nH]c3ccccc23)cc1,.,.,-,84,.,-
